Experimental data from PubChem BioAssay AID1645886 (National Center for Advancing Translational Sciences (NCATS), 2021).
Screen size: about 16,000 compounds; about 260 (1.6%) were called active. Where a call stands in place of a potency, no number is given. About 14% were inconclusive and are not listed. Only a selection was taken, and actives are over-represented in it overall. Unmarked numbers belong to inactive results. Calls come from the whole dose curve; as a rule, active = well fitted inhibition curve with a large enough effect; inconclusive = small, poorly fitted or top-dose-only effect; inactive = no such curve, though single readings can be large or run the other way.

biological target: Rap guanine nucleotide exchange factor 4 (Homo sapiens) (UniProt Q8WZA2); assay: Validation qHTS for antagonist of cAMP-regulated guanine nucleotide exchange factor 4 (EPAC2); details: EPAC2 Rap1B BODIPY-GDP exchange, fluorescence; series mostly up to 112 µM; note: nearly all actives have a fitted effect of over 40% in size
Sequence (Q8WZA2 whole entry, looked up): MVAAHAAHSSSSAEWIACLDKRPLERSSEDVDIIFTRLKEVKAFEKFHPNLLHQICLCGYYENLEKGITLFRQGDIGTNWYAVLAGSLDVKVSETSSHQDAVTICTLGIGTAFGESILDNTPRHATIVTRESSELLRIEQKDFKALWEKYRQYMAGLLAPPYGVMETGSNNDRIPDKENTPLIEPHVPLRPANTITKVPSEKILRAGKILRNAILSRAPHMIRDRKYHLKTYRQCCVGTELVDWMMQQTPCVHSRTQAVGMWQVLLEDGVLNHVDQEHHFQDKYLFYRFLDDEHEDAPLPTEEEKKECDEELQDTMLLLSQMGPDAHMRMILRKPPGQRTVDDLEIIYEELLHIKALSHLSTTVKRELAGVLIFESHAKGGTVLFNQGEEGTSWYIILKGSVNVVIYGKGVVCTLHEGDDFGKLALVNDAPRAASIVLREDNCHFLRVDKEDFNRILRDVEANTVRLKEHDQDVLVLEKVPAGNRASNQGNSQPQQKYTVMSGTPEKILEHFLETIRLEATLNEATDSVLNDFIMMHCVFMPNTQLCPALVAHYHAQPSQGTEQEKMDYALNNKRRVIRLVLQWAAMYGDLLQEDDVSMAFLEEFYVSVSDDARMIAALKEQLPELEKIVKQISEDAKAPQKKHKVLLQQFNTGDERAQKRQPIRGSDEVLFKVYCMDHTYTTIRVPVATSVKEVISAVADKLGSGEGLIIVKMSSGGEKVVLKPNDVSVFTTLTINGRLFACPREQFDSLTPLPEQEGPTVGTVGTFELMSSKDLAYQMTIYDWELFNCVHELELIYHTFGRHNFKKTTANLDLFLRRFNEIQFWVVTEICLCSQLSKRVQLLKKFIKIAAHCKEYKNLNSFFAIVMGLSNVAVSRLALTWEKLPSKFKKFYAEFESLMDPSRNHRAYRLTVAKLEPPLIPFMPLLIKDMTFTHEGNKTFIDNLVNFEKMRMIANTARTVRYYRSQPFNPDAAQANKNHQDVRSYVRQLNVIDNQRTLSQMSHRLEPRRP
Excerpt: Principle Investigator: Xiaodong Cheng Ph.D. The University of Texas Medical Branch, […], TX MLPCN Grant: NS066510 In multi-cellular eukaryotic organisms, the effects of cAMP are transduced by two ubiquitously-expressed intracellular cAMP receptors, the classic protein kinase A/cAMP-dependent protein kinase (PKA/cAPK) and the more recently discovered exchange protein directly activated by cAMP/cAMP-regulated guanine nucleotide exchange factor (EPAC/cAMP-GEF). Both PKA and EPAC are ubiquitously expressed in all tissues, and an increase in intracellular cAMP levels will lead to the activation of both PKA and EPAC. Therefore, careful dissections of the individual role and relative contribution of EPAC and PKA within the overall cAMP signaling in various model systems are critical for further elucidating the mechanism of cAMP signaling. To date no EPAC-specific antagonists and agonist, as well as isoform-specific agonists have been reported, and developing EPAC-specific pharmacological probes to determine the physiological functions that EPAC play in the overall cAMP-mediated signaling remains a major challenge within the research field. Furthermore, identified regulators of EPAC may lead to new mechanism-based therapeutic strategies specifically targeting the EPAC / cAMP-signaling components as EPAC has been implicated to play important roles in major human pathological conditions such as diabetes, heart disease, and cancer. This qHTS will be used to screen the Molecular Libraries Small Molecule Repository (MLSMR) as a concentration-titration series using the NCGC unique quantitative screening (qHTS) platform to find activators for EPAC1. In addition, this assay will also be used as a counterscreen for the EPAC2 qHTS. This fluorescent based assay is developed and validated for EPAC1 that measures exchange using EPAC effector Rap1 complex with BODIPY-GDP, a GDP analog with a tethered fluorophores. Activators are identified by monitoring the change in fluorescence signal as the exchanged free BODIPY-GDP has a reduced fluorescence compared to Rap1-bound BODIPY-GDP. Increase in signal (activation) is the desired outcome for the EPAC1 agonist while no activity in this assay is desired for the EPAC2 agonist counterscreen. Reference: [1] de Rooij, J., Zwartkruis, F. J., Verheijen, M. H., Cool, R. H., Nijman, S. M., Wittinghofer, A., and Bos, J.L. (1998) Nature 396, 474-477.
Briefly, three uL of reagents (100 nM EPAC2, 250 nM RAP1B-BODIPY-GDP, 50 uM GDP) were dispensed into a 1536-well Greiner black solid-bottom medium binding assay plate. Controls and test compounds (23 nL) were transferred to the plate via a Kalypsys pin tool equipped with a 1536-pin array. The plates were centrifuged at 1,000 rpm for 15 seconds followed by 5 minute incubation at room temperature. The assay plates were read at 5 minute intervals for 30 minutes in the ViewLux plate reader using 480nm excitation and 540nm emission filters. The results were normalized to the agonist positive control of 6.5 mM cAMP.
Potency is the fitted concentration of half-maximal effect.

Compound | Potency | activity, negative = inhibition
CCC1(C2CCN(C(=O)c3cccc(F)c3F)CC2)NC(=O)N(CCc2scnc2C)C1=O (stereo not given) | inactive | 
Cc1cc(-c2ccnc(-n3ncc(C(=O)NCCc4ccncc4)c3C)n2)c(C)s1 | inactive | 
Cc1c(O)cc(O)c2c(=O)c(-c3ccc(O)cc3)coc12 | inactive | 
COc1ccc(Oc2ncc3nc(C)c(=O)n(-c4ccccc4)c3n2)cc1 | inactive | 
C=C1O[C@@](CO)(n2cnc3c(N)ncnc32)[C@H](O)[C@@H]1O | inactive | 
c1cncc(CNc2ccnc(-c3ccc4c(c3)OCO4)n2)c1 | inactive | 
c1ccc(CNc2ncncc2-c2cccnc2)cc1 | inactive | 
CC(=O)OCC(=O)[C@@]1(O)CCC2C3CCC4=CC(=O)CC[C@]4(C)C3C(=O)C[C@]21C (stereo not given in full) | inactive | 
CC(C)=CCC/C(C)=C/CC/C(C)=C/CC/C(C)=C/CO | inactive | 
COCCNc1ncnc2ccc(-c3ccccc3CN(C)C)cc12 | inactive | 
COc1cccc(Nc2ncc3ncc(=O)n(C4CC4)c3n2)c1 | inactive | 
COc1ccccc1C1CN(Cc2ccccc2O)Cc2ccccc2O1 (stereo not given) | inactive | 
CN(C)c1ccc(/C=C/c2c3ccccc3nc3ccccc23)cc1 | inactive | 
COCCn1c(=O)c(-c2cc(F)cc(F)c2)nc2cnc(N3CCNCC3)nc21 | inactive | 
CS(=O)(=O)NC(=O)CCC/C=C\C[C@H]1C(=O)C[C@@H](O)[C@@H]1/C=C/[C@H](O)COc1ccccc1 | inactive | 
Cn1cccc1C(=O)N1CCC[C@@]2(CCN(Cc3nccs3)C2)C1 | inactive | 
O=c1c(-c2ccc(F)cc2)nc2cncnc2n1-c1ccccc1 | inactive | 
COC(=O)CC1C(C)(C)C(OC(C)=O)C2CC3=C4CC(=O)OC(c5ccoc5)[C@]4(C)CCC3[C@@]1(C)C2=O (stereo not given in full) | inactive | 
Cn1nccc1C(=O)NCC1CCC2(CCN(Cc3c(O)ccc4ccccc34)CC2)O1 (stereo not given) | inactive | 
O=C(Nc1cccc(F)c1)N1CCC2(CC1)CCN(S(=O)(=O)c1ccccc1)CC2 | inactive | 
COc1ccccc1CNc1ccnc(-c2c(C)noc2C)n1 | inactive | 
COc1ccccc1N1CCN(C[C@@H]2CN3C(=O)N(C)c4ccccc4C3=N2)CC1 | inactive | 

Compound | Potency | activity, negative = inhibition
Cc1ncc2c(c1CNS(=O)(=O)N(C)C)CCN(C(=O)c1ccccc1F)C2 | inactive | 
CC(=O)N1CCC2(CCCN(Cc3ccc(C#N)cc3)C2)CC1 | inactive | 
Cc1cnc(CNc2nc(-c3cccnc3)nc3ccccc23)cn1 | inactive | 
COc1ccc(CN(C)CCn2cc(C(=O)N3CCSCC3)nn2)cc1C | inactive | 
O=S(=O)(c1ccccc1)N1CCC2(CC1)CN(Cc1nccs1)C2 | inactive | 
O=C(O)CCCc1ccccc1 | inactive | 
COc1ccc(C(=O)N2CCC[C@@]3(CCN(C(=O)NC(C)C)C3)C2)cc1 | inactive | 
Cc1cnc(-n2ncc(C(=O)N3CCN(C(C)C)CC3)c2-c2ccco2)nc1-c1ccc(F)cc1 | inactive | 
COCCN1CCN(C(=O)c2sc3ncnc(NCC4CCCO4)c3c2C)CC1 (stereo not given) | inactive | 
O=C(c1cnccn1)N1CCC[C@@]2(CCN(Cc3ccncc3)C2)C1 | inactive | 
COCCNc1cc(-c2c(C)noc2C)ncn1 | inactive | 
COc1ccc(CCCOC(Cn2ccnc2)c2ccc(OC)cc2)cc1 (stereo not given) | inactive | 
O=c1c(-c2ccc(F)cc2)nc2cnc(N3CCNCC3)nc2n1Cc1cccs1 | inactive | 
Cc1c(O)cc2c(c1C)O[C@](C)(CCC[C@H](C)CCC[C@H](C)CCCC(C)C)CC2 | inactive | 
CCC(C)[C@H]1COCCS(=O)(=O)N1Cc1ccc(C)cc1 (stereo not given in full) | 79.4 µM (active) | 
O=C1C(c2ccccn2)=[N+]([O-])c2ccccc21 | inactive | 
CCC(C)[C@@H](N)C(=O)O (stereo not given in full) | inactive | 
CC(C)=CC1C(C(=O)O)C1(C)C (stereo not given) | inactive | 
CCc1noc(C)c1C(=O)NCCN1Cc2cc(OC)ccc2OC(CC)C1 (stereo not given) | inactive | 
CN(C)C(=O)c1ccc(-c2cncnc2NC2CCNCC2)cc1 | inactive | 
COc1ccc(-n2c(CNC(=O)c3cc(C(F)(F)F)ccc3Cl)nnc2SC)cc1 | inactive | 
CC(N)(C(=O)O)c1ccc(-c2nn[nH]n2)cc1 (stereo not given) | inactive | 

Compound | Potency | activity, negative = inhibition
COc1ccc(C(=O)N2CCC3(CCCN(C(c4ccccc4)c4ccccc4)C3)CC2)cc1 | inactive | 
CC(=O)O[C@H]1CC[C@@]2(C)C(=CC[C@@H]3[C@@H]2CC[C@]2(C)C(c4cccnc4)=CC[C@@H]32)C1 | inactive | 
O=C(OCc1ccccc1)c1ccc(O)cc1 | inactive | 
c1ccc2c(Nc3ccncc3)nc(-c3ccoc3)nc2c1 | inactive | 
Nc1ccccc1N |  | 7.39% [at 239 µM]
O=C1c2ccccc2C(=O)C1c1ccccc1 | inactive | 
CO/N=C(\C(=O)N[C@@H]1C(=O)N2C(C(=O)O)=CCS[C@H]12)c1csc(N)n1 | inactive | 
Cc1cccc(CNc2ccnc(-c3cccnc3)n2)c1 | inactive | 
COCC1CCCN(Cc2ccc3c(c2)CN(C(=O)c2ccnn2C)CCO3)C1 (stereo not given) | inactive | 
COCCn1c(=O)c(CCc2ccccc2)nc2cncnc21 | inactive | 
C[N+](C)(C)CCCCCNCC12CC3CC(CC(C3)C1)C2 | inactive | 
C[C@@H]1O[C@@H](OC[C@H]2O[C@@H](Oc3c(-c4cccc(O)c4O)oc4cc(O)cc(O)c4c3=O)[C@H](O)[C@@H](O)[C@@H]2O)[C@H](O)[C@H](O)[C@H]1O | inactive | 
COc1ccc(NC(=O)N2CC3(CCN(C(=O)c4cccn4C)CC3)C2)cc1 | inactive | 
Cc1ccc(CN2CCCOCCS2(=O)=O)cc1 | inactive | 
O=C1CCC[C@@H]2C[C@@]3(C[C@@H]4CCN1[C@H]24)Nc1ccccc1NC3=NCc1ccccc1 | inactive | 
O=C(c1csnn1)N1CCC[C@@]2(CCN(Cc3nccs3)C2)C1 | inactive | 
COc1cccc(Cn2c(=O)c(-c3ccccc3)nc3cnc(OC)nc32)c1 | inactive | 
Cc1cccc(CNC(=O)c2cnn(-c3nccc(-c4ccccc4F)n3)c2C2CC2)n1 | inactive | 
COc1ccccc1N1CCN(CCN2C(=O)c3ccccc3C(C)(C)C2=O)CC1 | inactive | 
Cc1cc(C)cc(CN2CCc3nnc(C(NS(C)(=O)=O)C(C)C)n3CC2)c1 (stereo not given) | inactive | 
CCOC(=O)N1CCC(N2CCOc3ccc(CN4CCC(O)(c5cccnc5)CC4)cc3C2)CC1 | 79.4 µM (active) | 
